Data from PubChem BioAssay.
A number with no mark means an inactive call. For some assays here: Results with a measured potency or affinity are listed apart. Calls of active or inactive are those of the source. Unless noted, no rule for the calls is given here.

Columns and labels:
[1] = antimalarial activity against Dd2 strain (AID 2302;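 active = growth inhibition above 50% at the single 2 µM test dose, taken to imply half-maximal potency below 2 µM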;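 also: 0% = DMSO untreated growth and 100% = chloroquine plus artemisinin killed control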); details: P. falciparum Dd2 in RBCs, LDH growth readout, 72 h; at 2 µM; stronger effect = higher value
[2] = human hepatoma cell viability loss – ATP luminescence, cytotoxicity control for P. falciparum antimalarial project, primary screen (AID 2303;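 active = inhibition above 50%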;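 also: 0% = DMSO wells and 100% = digitonin-killed cells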); details: HepG2 viability, 24-48 h, at 10 µM, stronger effect = higher value
[3] = target: L-lactate dehydrogenase (Plasmodium falciparum (isolate CDC / Honduras)) (UniProt Q27743); assay: PfLDH activity inhibition – cell lysate, 3D7 strain, counter-screen for P. falciparum growth inhibition project (AID 2304);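 also: 0% = vehicle and 100% = reference inhibitor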; details: P. falciparum 3D7 crude extract, LDH APAD/NBT absorbance; at 2 µM; stronger effect = higher value
[4] = inhibition of 3D7 malaria parasite growth – strain 3D7 (AID 2306);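 also: 0% = DMSO wells and 100% = chloroquine plus artemisinin control wells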; details: P. falciparum 3D7 erythrocytic growth, LDH absorbance, 72 h; at 2 µM; stronger effect = higher value
[5] = target: Calcium-dependent protein kinase 1 (Plasmodium falciparum (isolate 3D7)) (UniProt P62344); assay: PfCDPK1 kinase inhibitors, biochemical, TCAMS library (AID 1159585; cut-off not given, nearly all actives have IC50 up to about 0.98 µM;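 also: inhibitors leave more ATP so luminescence rises with inhibition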); details: recombinant PfCDPK1, Kinase-Glo ATP depletion luminescence
[6] = target: Plasmodium falciparum protein kinase 6 (PK6, PF3D7_1337100) (UniProt Q8IDW1); assay: PfPK6 kinase inhibitors, biochemical, TCAMS library (AID 1159586); details: recombinant PfPK6, Kinase-Glo ATP depletion luminescence
[7] = target: Protein kinase 7 (PK7), Plasmodium falciparum 3D7 (PF3D7_0213400) (UniProt Q7YTF7); assay: inhibition of Plasmodium PK7 catalytic activity – biochemical, TCAMS antimalarial set, Kinase-Glo luminescence (AID 1159587); details: recombinant PfPK7, Kinase-Glo ATP depletion luminescence
[8] = target: Calcium-dependent protein kinase 4 (Plasmodium falciparum (isolate 3D7)) (UniProt Q8IBS5); assay: PfCDPK4 kinase inhibitors, biochemical, TCAMS library (AID 1159588; cut-off not given, nearly all actives have IC50 up to about 0.91 µM); details: recombinant PfCDPK4, Kinase-Glo ATP depletion luminescence
Calcium-dependent protein kinase 4 (Plasmodium falciparum (isolate 3D7)), sequence (Q8IBS5 whole entry, looked up): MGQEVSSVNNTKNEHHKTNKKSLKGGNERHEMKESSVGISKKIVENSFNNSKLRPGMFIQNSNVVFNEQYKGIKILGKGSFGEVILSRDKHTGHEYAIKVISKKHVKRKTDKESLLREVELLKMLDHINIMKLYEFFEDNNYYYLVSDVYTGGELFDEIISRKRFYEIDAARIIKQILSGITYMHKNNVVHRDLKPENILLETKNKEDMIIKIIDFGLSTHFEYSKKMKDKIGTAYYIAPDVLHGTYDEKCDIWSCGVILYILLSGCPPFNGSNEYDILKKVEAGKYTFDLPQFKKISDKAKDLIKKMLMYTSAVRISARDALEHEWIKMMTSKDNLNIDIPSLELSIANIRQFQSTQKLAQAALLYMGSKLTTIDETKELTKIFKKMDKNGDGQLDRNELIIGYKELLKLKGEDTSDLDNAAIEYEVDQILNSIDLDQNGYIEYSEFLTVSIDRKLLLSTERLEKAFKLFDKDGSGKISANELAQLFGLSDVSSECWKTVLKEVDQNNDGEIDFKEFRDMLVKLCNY

L-lactate dehydrogenase (Plasmodium falciparum (isolate CDC / Honduras)), sequence (Q27743 whole entry, looked up): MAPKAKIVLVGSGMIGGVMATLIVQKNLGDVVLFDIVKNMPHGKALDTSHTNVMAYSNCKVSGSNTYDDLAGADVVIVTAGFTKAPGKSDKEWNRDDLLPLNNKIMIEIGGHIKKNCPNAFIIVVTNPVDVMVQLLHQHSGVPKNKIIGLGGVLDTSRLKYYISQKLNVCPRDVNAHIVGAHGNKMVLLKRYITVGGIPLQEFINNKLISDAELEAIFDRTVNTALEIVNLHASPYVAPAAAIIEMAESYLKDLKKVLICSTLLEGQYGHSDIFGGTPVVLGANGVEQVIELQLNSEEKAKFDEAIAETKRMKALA
Plasmodium falciparum protein kinase 6 (PK6, PF3D7_1337100), sequence (Q8IDW1 1-305): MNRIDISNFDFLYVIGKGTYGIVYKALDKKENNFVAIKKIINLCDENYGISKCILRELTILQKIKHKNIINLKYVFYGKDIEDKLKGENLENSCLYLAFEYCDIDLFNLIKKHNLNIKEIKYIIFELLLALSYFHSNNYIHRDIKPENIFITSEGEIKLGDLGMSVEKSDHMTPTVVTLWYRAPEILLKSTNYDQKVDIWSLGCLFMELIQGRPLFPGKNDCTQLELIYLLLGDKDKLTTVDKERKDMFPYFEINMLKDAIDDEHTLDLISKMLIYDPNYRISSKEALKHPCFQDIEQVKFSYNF
Calcium-dependent protein kinase 1 (Plasmodium falciparum (isolate 3D7)), sequence (P62344 whole entry, looked up): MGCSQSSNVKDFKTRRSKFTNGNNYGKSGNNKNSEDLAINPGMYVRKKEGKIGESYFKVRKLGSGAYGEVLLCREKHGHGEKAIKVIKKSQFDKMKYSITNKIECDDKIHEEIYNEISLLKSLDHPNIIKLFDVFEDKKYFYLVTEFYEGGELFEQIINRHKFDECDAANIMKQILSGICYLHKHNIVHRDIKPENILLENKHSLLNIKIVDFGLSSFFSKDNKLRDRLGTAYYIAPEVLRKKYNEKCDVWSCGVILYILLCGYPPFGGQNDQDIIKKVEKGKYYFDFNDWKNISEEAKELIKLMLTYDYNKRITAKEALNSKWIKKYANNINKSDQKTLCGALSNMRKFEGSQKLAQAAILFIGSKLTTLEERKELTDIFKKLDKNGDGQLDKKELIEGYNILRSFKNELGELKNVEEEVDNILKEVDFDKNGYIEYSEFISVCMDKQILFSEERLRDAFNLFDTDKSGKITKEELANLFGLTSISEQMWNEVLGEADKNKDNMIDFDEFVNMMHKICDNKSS
Protein kinase 7 (PK7), Plasmodium falciparum 3D7 (PF3D7_0213400), sequence (Q7YTF7 1-343): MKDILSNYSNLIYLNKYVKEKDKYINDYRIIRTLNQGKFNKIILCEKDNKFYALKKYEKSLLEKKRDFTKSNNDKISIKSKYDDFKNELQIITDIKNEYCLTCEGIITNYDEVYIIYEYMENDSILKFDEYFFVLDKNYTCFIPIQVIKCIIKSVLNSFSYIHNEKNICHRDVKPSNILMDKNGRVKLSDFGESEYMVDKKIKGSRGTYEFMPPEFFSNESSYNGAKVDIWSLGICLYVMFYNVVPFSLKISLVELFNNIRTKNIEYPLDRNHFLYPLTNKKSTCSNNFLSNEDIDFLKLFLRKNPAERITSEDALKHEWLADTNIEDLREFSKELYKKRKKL

Row | SMILES | growth inhibition [1] | inhibition [2] | inhibition [3] | growth inhibition [4] | outcome [5] | outcome [6] | outcome [7] | outcome [8]
1 | Cc1cc(Nc2ccc(O)cc2)nc2cc(O)ccc12 | 9% | 0% | -2% | 100% (active) | inactive | inactive | inactive | inactive
2 | COc1cc2nc(NCCn3ccnc3C)nc(NCCc3ccccc3)c2cc1OC | 0% | 21% | -6% | 99% (active) | inactive | inactive | inactive | inactive
3 | CN(C)CCCOc1cc(NC(=O)Nc2ccc(-c3ccncc3)c3ccccc23)ccc1I | 97% (active) | 46% | 1% | 101% (active) | inactive | inactive | inactive | inactive
4 | Cc1c(Cl)cccc1NC(=S)NN=Cc1ccccn1 | 85% (active) | 58% (active) | 5% | 99% (active) | inactive | inactive | inactive | inactive
5 | OC(CNc1ccnc(Nc2cccc(Cl)c2)n1)c1cccc(F)c1 (stereo not given) | 29% | 16% | 3% | 90% (active) | inactive | inactive | inactive | inactive
6 | O=C(CCc1cnc[nH]1)Nc1ccc(-c2ccc(-c3nc4ccc(F)cc4[nH]3)cc2)cc1 | 58% (active) | 26% | -1% | 99% (active) | inactive | inactive | inactive | inactive
7 | O=C(NCCCCCN1CCC(c2c[nH]c3ccccc23)CC1)c1ccc(-c2cccnc2)cc1 | 10% | 29% | 1% | 89% (active) | inactive | inactive | inactive | inactive
8 | Cc1cccc2[nH]c(-c3cccc(-c4cccc(NC(=O)Nc5ccccc5)c4)c3)nc12 | 64% (active) | 8% | -6% | 101% (active) | inactive | inactive | inactive | inactive
9 | COc1cc2ccccc2c(CNCCCCCCNCc2c(OC)c(OC)cc3ccccc23)c1OC | 89% (active) | 100% (active) | -4% | 95% (active) | inactive | inactive | inactive | inactive
10 | NC(N)=NN=Cc1c2ccc(Cl)cc2c(Cl)c2ccc(Cl)cc12 | 90% (active) | 28% | 0% | 100% (active) | inactive | inactive | inactive | inactive
11 | Cc1noc(C)c1-c1cccc(CNCc2cccc(-c3ccc(-c4nc5c(C)cccc5[nH]4)s3)c2)c1 | 75% (active) | 22% | 1% | 102% (active) | inactive | inactive | inactive | inactive
12 | COc1ccc(-c2ccc(S(=O)(=O)Nc3cc4c(cc3OC(C)C)CCNCC4)cc2)cc1 | -1% | 16% | 3% | 86% (active) | inactive | inactive | inactive | inactive
13 | CN1CCc2cc(Br)c(O)cc2C1Cc1ccccc1Cl (stereo not given) | 88% (active) | 2% | -2% | 98% (active) | inactive | inactive | inactive | inactive
14 | CCCSc1nc2c(c(=O)n1CCc1ccccc1)C1(CCCC1)Cc1ccccc1-2 | 53% (active) | 46% | -4% | 99% (active) | inactive | inactive | inactive | inactive
15 | O=C(Nc1nccs1)c1cn(-c2ccccc2)nc1-c1ccc(Cl)s1 | 18% | 9% | 0% | 96% (active) | inactive | inactive | inactive | inactive
16 | COc1c(C2CCN(CCCCNC(=O)c3ccc(-c4ccc(C#N)cc4)cc3)CC2)ccc2c1C(C)(C)CCC2(C)C | 86% (active) | 98% (active) | -1% | 102% (active) | inactive | inactive | inactive | inactive
17 | N#CN1CC[C@@H](OC(=O)N[C@@H]2C[C@H]2c2ccccc2)C1 | 56% (active) | -1% | -2% | 84% (active) | inactive | inactive | inactive | inactive
18 | O=C(NCc1ccccc1)O[C@@H]1CNCC[C@H]1c1ccc(C(O)Cc2ccccc2)cc1 (stereo not given in full) | 5% | 8% | 4% | 87% (active) | inactive | inactive | inactive | inactive
19 | CN1CCN(CC(=O)Nc2cccc(-c3cccc(-c4nc5ccc(F)cc5[nH]4)c3)c2)CC1 | 98% (active) | 16% | 6% | 100% (active) | inactive | inactive | inactive | inactive
20 | COC(=O)COc1cc(C(=O)NCCCCN2CCC(c3ccc4c(c3OC)CCCC4)CC2)ccc1-c1ccc(Cl)cc1 | 21% | 32% | 2% | 97% (active) | inactive | inactive | inactive | inactive

Row | SMILES | growth inhibition [1] | inhibition [2] | inhibition [3] | growth inhibition [4] | outcome [5] | outcome [6] | outcome [7] | outcome [8]
21 | O=C(Nc1ccc(-c2nc3ccccc3[nH]2)cc1)C1CCN(Cc2cccc(F)c2F)CC1 | 51% (active) | 23% | 2% | 97% (active) | inactive | inactive | inactive | inactive
22 | CC1(C)N=C(N)N=C(N)N1OCCCOc1ccc([N+](=O)[O-])cc1 | 80% (active) | 68% (active) | 0% | 94% (active) | inactive | inactive | inactive | inactive
23 | O=C(Nc1cccc(CN2CCCN(Cc3cccnc3)CC2)c1)c1cc2ccccc2s1 | 28% | 15% | 1% | 92% (active) | inactive | inactive | inactive | inactive
24 | CN(Cc1ccccc1)C(=O)c1nn(CCCN2CCC(N3CCCC3)CC2)cc1-c1ccc(Cl)c(Cl)c1 | 66% (active) | 43% | 0% | 102% (active) | inactive | inactive | inactive | inactive
25 | COc1ccc2cc(C(=O)Nc3ccc4c(c3)CCN(C3CCC3)CC4)ccc2c1 | 9% | 34% | 2% | 101% (active) | inactive | inactive | inactive | inactive
26 | CC(C)c1ccc(NC(=O)c2ccc(C(=O)NC3CCN(Cc4ccsc4)C3)cc2)cc1 (stereo not given) | 28% | 17% | -2% | 82% (active) | inactive | inactive | inactive | inactive
27 | CCOC(=O)c1ccc(NC(=O)NC2CCN(CCCCCNC(=O)/C=C/c3ccc(Cl)c(Cl)c3)C2)cc1 (stereo not given) | 0% | 23% | -3% | 98% (active) | inactive | inactive | inactive | inactive
28 | CCC(C)NC(=O)Nc1ccc(-c2cccc(-c3nc4ccc(C(F)(F)F)cc4[nH]3)c2)cc1 (stereo not given) | -1% | 45% | 0% | 97% (active) | inactive | inactive | inactive | inactive
29 | Fc1cccc(Nc2nc(NCCc3ccc(Cl)cc3)nc(Nc3cccc(F)c3)n2)c1 | 30% | -3% | 6% | 93% (active) | inactive | inactive | inactive | inactive
30 | Clc1ccc(Nc2nc3ccc(Cl)cc3nc2Nc2ccc(Cl)cc2)cc1 | 99% (active) | 79% (active) | 3% | 99% (active) | inactive | inactive | inactive | inactive
31 | CN(C)CCNC(=O)c1ccc(-c2cnc3ccc(NCc4ccc(Cl)c(Cl)c4)nn23)cc1 | 98% (active) | 60% (active) | -5% | 98% (active) | inactive | inactive | inactive | inactive
32 | CCn1c(CN2CCC(C)CC2)nc2cc(NC(=O)c3cccs3)ccc21 | 95% (active) | 40% | 1% | 91% (active) | inactive | inactive | inactive | inactive
33 | CCCc1cc(C(=O)N[C@@H](Cc2ccccc2)[C@H](O)CNC(C)(C)c2cccc(OC)c2)c(F)c(N2CCCC2=O)c1 | 98% (active) | 7% | 0% | 98% (active) | inactive | inactive | inactive | inactive
34 | O=C(/C=C/c1ccc(I)cc1)NCCCCCN1CCC(c2c[nH]c3ccc(O)cc23)CC1 | 1% | 14% | 2% | 97% (active) | inactive | inactive | inactive | inactive
35 | COc1ccc(C(=O)[C@H]2C[C@@H]2CN(C)CCC(O)c2ccc(Cl)c(Cl)c2)cc1 (stereo not given in full) | 86% (active) | 24% | -8% | 94% (active) | inactive | inactive | inactive | inactive
36 | CC(C)c1sc(N2CCN(C)CC2)nc1C(=O)NCCc1cccc(Cl)c1 | 15% | 9% | -1% | 91% (active) | inactive | inactive | inactive | inactive
37 | CC(C)(C)CC(C)(C)c1ccc(O)c(CNC2CCCCC2)c1 | 99% (active) | 92% (active) | 4% | 98% (active) | inactive | inactive | inactive | inactive
38 | CCn1ccc2c(N3CCCS3(=O)=O)cc(C(=O)N[C@@H](Cc3ccccc3)[C@H](O)CNC(C)(C)CCCC(C)C)cc21 | 98% (active) | 8% | 0% | 97% (active) | inactive | inactive | inactive | inactive
39 | Cc1cc(N2CC=CCC2)nc(/N=C(\N)Nc2ccc(Cl)cc2)n1 | 78% (active) | -2% | -8% | 100% (active) | inactive | inactive | inactive | inactive
40 | CCCCCOc1ccc(C=NNc2nc(-c3ccccc3)cc(=O)[nH]2)cc1 | 86% (active) | 0% | -2% | 88% (active) | inactive | inactive | inactive | inactive
